The entries come from a sample that favours hits as a whole.
VHR inh color – blocks the human dual specificity phosphatase VHR1; P51452; recombinant VHR phosphatase, colorimetric substrate read-out; inhibition, % at 20 µM; hit rate 0.7% among 50,000; in the data active = inhibition above about 60%
Target sequence (P51452 whole entry, looked up): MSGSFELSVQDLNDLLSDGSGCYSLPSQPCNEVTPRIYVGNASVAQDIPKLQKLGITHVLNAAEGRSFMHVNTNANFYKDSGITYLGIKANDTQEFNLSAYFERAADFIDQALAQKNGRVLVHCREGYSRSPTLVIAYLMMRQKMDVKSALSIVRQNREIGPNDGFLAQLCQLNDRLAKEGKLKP
Numbers stand for hits.

Cc1ccc(N2CCSC2c2ccco2)cc1 (stereo unspecified) was read as VHR inh color inactive.
Cc1cccc(COc2ccc3c(c2)oc(=O)c2ccccc23)c1 was read as VHR inh color 96.
Screening O=C(Nc1c(Cl)cccc1Cl)C1C2CC/C=C\CC/C=C/CCC21 (stereo unspecified) returned VHR inh color 112.
`COc1ccc(-n2nc3cc(C)c(NC(=O)c4cc(Cl)ccc4OC)cc3n2)cc1` gave VHR inh color 109.6.
Screening S=C(Nc1ccc2c(c1)oc1ccccc12)Nc1cccc2ccccc12 returned VHR inh color 106.
`COc1ccccc1-c1cc(C(=O)O)c2ccccc2n1` gave VHR inh color inactive.
`CC(=O)C1=C(O)C(=O)N(CC2CCCO2)C1c1ccc(Cl)cc1` (stereo unspecified) gave VHR inh color inactive.
Cc1cccc(N2C(=O)C(=O)/C(=C(\O)c3ccccc3)C2c2cccc(F)c2)c1 (stereo unspecified) was read as VHR inh color inactive.
`COc1cccc(N2C(=O)c3cccc4cccc(c34)C2=O)c1` gave VHR inh color inactive.
CCC1CCc2c(sc(NC(=O)c3ccc(Br)o3)c2C(=O)OC)C1 (stereo unspecified) was read as VHR inh color inactive.
O=C1NN(c2ccc(Cl)c(Cl)c2)C(=O)/C1=C/c1cccc(Br)c1 was read as VHR inh color inactive.
`Cc1ccc(/C=C2\SC(=S)N(CCS(=O)(=O)O)C2=O)cc1` gave VHR inh color 63.
C=CCO/N=C(\CCC)C1=C(N2CCCC2)CC(C)(C)CC1=O was read as VHR inh color inactive.
For CCOc1cc(C2Nc3ccccc3NC3=C2C(=O)CC(c2ccccc2)C3)cc(Br)c1O (stereo unspecified) the results were VHR inh color 99.
For Cc1ccc(OCCOc2ccc(/C=N/n3cnnc3)cc2)cc1 the results were VHR inh color inactive.
Cc1cc(NS(=O)(=O)c2ccc(NC(=O)c3cc(Cl)cc(Cl)c3)cc2)no1 was read as VHR inh color inactive.
COc1cccc(CN2CCN(Cc3ccccn3)CC2)c1 was read as VHR inh color inactive.
For COc1cc(/C=C2/SC(=S)NC2=O)cc(Cl)c1OCc1ccc(Cl)cc1Cl the results were VHR inh color inactive.
For O=C1NC(=S)N(c2cccc(Br)c2)C(=O)/C1=C/c1ccc(Cl)cc1 the results were VHR inh color inactive.
Cn1c(O)c(C=NCC2CCCO2)c(=O)n(C)c1=O (stereo unspecified) was read as VHR inh color inactive.
Cc1ccccc1OCC(=O)Nc1ccc(Cl)cc1Cl was read as VHR inh color inactive.
`O=C1C(Cl)=C/C(=N\S(=O)(=O)c2ccc(Cl)cc2)C(Cl)=C1Cl` gave VHR inh color 96.0.
For O=S(=O)(NCCCNS(=O)(=O)c1ccc(Cl)cc1)c1ccc(Cl)cc1 the results were VHR inh color inactive.
Screening COc1cc(C2Nc3cc(C)c(C)cc3NC3=C2C(=O)CC(C)(C)C3)cc(Br)c1OC (stereo unspecified) returned VHR inh color inactive.
For COc1ccccc1CN1CCN(Cc2ccccn2)CC1 the results were VHR inh color inactive.
For CC(=O)c1ccc(N2C(=O)C3C4C=CC(CC4)C3C2=O)cc1 (stereo unspecified) the results were VHR inh color inactive.
Screening CCCCOC(=O)c1ccc(NC(=O)c2cc(Cl)ccc2[N+](=O)[O-])cc1 returned VHR inh color inactive.
C#CCn1cc(/C=C2\C(=O)NC(=O)N(c3ccc(Cl)cc3)C2=O)c2ccccc21 was read as VHR inh color 82.
COc1ccc(/C=C2\SC(=S)N(CCC(N)=O)C2=O)cc1 was read as VHR inh color inactive.
CCCCOC(=O)c1cccc(NC(=O)c2ccc(OC)cc2)c1 was read as VHR inh color inactive.
For COc1ccc(C(=O)Nc2cc(C)cc(C)c2)c(OC)c1 the results were VHR inh color inactive.
For Cc1cc(O)c2c3c(c(=O)oc2c1)CCCC3 the results were VHR inh color inactive.
Screening COc1ccc(C2CC(=O)C3=C(C2)Nc2ccccc2NC3c2ccc([N+](=O)[O-])cc2)cc1 (stereo unspecified) returned VHR inh color inactive.
Screening Cc1nn(-c2ccccc2)c(C)c1/C=N/NC(=O)c1cc(-c2ccc(Cl)cc2)n[nH]1 returned VHR inh color inactive.
For CCN(CC)c1ccc(C(=O)NCCc2ccccc2)cc1 the results were VHR inh color inactive.
CCOc1cc(/C=C2/SC(=O)NC2=O)ccc1OCc1ccc(Cl)cc1 was read as VHR inh color inactive.
Screening COc1cc(C2Nc3ccccc3NC3=C2C(=O)CC(c2ccc(Cl)cc2)C3)cc(Br)c1O (stereo unspecified) returned VHR inh color inactive.
`C=CCN1C(=O)/C(=C\c2ccc(OCc3ccc(F)cc3)c(OCC)c2)C(=O)NC1=S` gave VHR inh color 74.8.
